Test [1] concerns MCC-13. The test is described as follows: qHTS assay to identify novel small-molecules to repurpose for Merkel cell carcinoma treatment (AID 1296009). Also: nearly all actives have a fitted effect of over 60% in size. To be noted: MCC and control cell lines, CellTiter-Glo viability, 72 h; series mostly up to 46 µM. The gist of the method:
(§1)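 Luminescence from CellTiter-Glo, read 10 min after addition at room temperature, reported viability following a 72 hr, 37 degree celsius treatment with NPC or MIPE compounds in titration; values normalized to plate controls.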
(In qHTS, concentration-response curves come from the screen itself.)

Test [2] concerns MCC-26. The description is as above. To be noted: MCC and control cell lines, CellTiter-Glo viability, 72 h; series mostly up to 46 µM. The gist of the method:
as §1
On the technique in general: In ATP-based viability assays light output follows the ATP content of the culture.

Test [3] has as its system MKL-1. The test is described as above. To be noted: MCC and control cell lines, CellTiter-Glo viability, 72 h; series mostly up to 46 µM. The gist of the method: as §1
Test [4] relates to MKL-2. Described as above. To be noted: MCC and control cell lines, CellTiter-Glo viability, 72 h; series mostly up to 46 µM. In short, it runs like this:
as §1

In test [5] the test system is UISO. Described as above. To be noted: MCC and control cell lines, CellTiter-Glo viability, 72 h; series mostly up to 46 µM. In short, it runs like this:
as §1

Test [6] deals with WaGa. The test is described as above. To be noted: MCC and control cell lines, CellTiter-Glo viability, 72 h; series mostly up to 46 µM. In short, it runs like this: as §1
The test system of test [7] is C33A. The test is described as follows: Primary qHTS to identify gynecologic anti-cancer compounds using libraries of approved drugs and bioactive compounds (AID 1345084). Also: nearly all actives have a fitted effect of over 55% in size. To be noted: Gynecologic cancer cell panel viability, ATPlite luminescence, 48 h; series mostly up to 57.5 µM. The gist of the method:
(§2)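 48 h compound exposure at 37 C, 5% CO2; five-point qHTS. ATPlite luminescence readout of cell ATP.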

Test [8] has as its system CAOV3. The description is as above. To be noted: Gynecologic cancer cell panel viability, ATPlite luminescence, 48 h; series mostly up to 57.5 µM. In short, it runs like this: as §2
Test [9] relates to CASKI. The description is as above. To be noted: Gynecologic cancer cell panel viability, ATPlite luminescence, 48 h; series mostly up to 57.5 µM. In short, it runs like this: as §2
For test [10], the system named is Es-2. The test is described as above. To be noted: Gynecologic cancer cell panel viability, ATPlite luminescence, 48 h; series mostly up to 57.5 µM. In short, it runs like this:
as §2

Test [11] relates to HeLa. Described as above. To be noted: Gynecologic cancer cell panel viability, ATPlite luminescence, 48 h; series mostly up to 57.5 µM. The gist of the method:
as §2

Test [12] deals with Hek293T. Described as above. To be noted: Gynecologic cancer cell panel viability, ATPlite luminescence, 48 h, control line for the selectivity index; series mostly up to 57.5 µM. The gist of the method:
as §2

Test [13] concerns JEG-3. Described as above. To be noted: Gynecologic cancer cell panel viability, ATPlite luminescence, 48 h; series mostly up to 57.5 µM. In short, it runs like this:
as §2

The subject of test [14] is OV90. Described as above. To be noted: Gynecologic cancer cell panel viability, ATPlite luminescence, 48 h; series mostly up to 57.5 µM. The gist of the method:
as §2

Test [15] concerns PA-1. Described as above. To be noted: Gynecologic cancer cell panel viability, ATPlite luminescence, 48 h; series mostly up to 57.5 µM. In short, it runs like this: as §2
Test [16] relates to SKOV3. Described as above. To be noted: Gynecologic cancer cell panel viability, ATPlite luminescence, 48 h; series mostly up to 57.5 µM. The gist of the method: as §2
Test [17] has as its system Tov-21-G. The test is described as above. To be noted: Gynecologic cancer cell panel viability, ATPlite luminescence, 48 h; series mostly up to 57.5 µM. The gist of the method: as §2
The subject of test [18] is Tov112D. The test is described as above. To be noted: Gynecologic cancer cell panel viability, ATPlite luminescence, 48 h; series mostly up to 57.5 µM. The gist of the method: as §2
Test [19] can be described thus: Drug repurposing screens with cells derived from glioblastoma tumor samples (AID 1345199). Also: nearly all actives have a fitted effect of over 40% in size. Also: potency is read from the fitted curve at half-maximal effect. To be noted: GBM patient neurospheres viability, ATP luminescence, 48 h. In short, it runs like this: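 Primary testing used CD133+ neurospheres from four GBM patients, seven concentrations, 48 h exposure and ATP-based viability; confirmation added three slower-growing patient lines.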

Where [20] appears, read: at 45.9 µM (top of the series), tumour line B.
The mark [21] stands for this setting: at 45.9 µM (top of the series), tumour line D.
Where [22] appears, read: at 46 µM (top of the series), tumour line A.

The values below come from PubChem BioAssay (NCATS).

Several values for one entry are separate records, joined by “and”; a condition that tells them apart may be missing. Identical values can stand only once. Results filed as inconclusive are left out. A number with no mark means an inactive call. Activity calls are given as the source filed them. Calls follow the shape of the dose curve; as a rule, active = well fitted curve in the direction sought with a large enough effect; inconclusive = small, poorly fitted or top-dose-only effect, or another doubt; inactive = no such curve, though single readings can be large; an effect the other way counts as inactive or inconclusive.
% is scaled to controls: 0 for no effect and ±100 for the full control effect.

In the case of `CCC(C)(C)c1ccc(O)cc1`, the outcome in test [1], in test [8], in test [9], in [12], in test [13] and in test [16] was inactive. The Potency result in [2], in test [3], in [4], in [5], in [6] and in test [7] was “inactive” in each case. Also, the Potency result in test [10], in test [11], in test [14], in test [15], in test [17] and in test [18] was “inactive” in each case. Besides, the activity, negative = cell killing was -7.41% in test [19] (setting [20]); 13.4% in test [19] (setting [21]); -14.1% in test [19] (setting [22]); -3.53% in test [19] (at 46.1 µM (top of the series), tumour line C).
As for `COP(=S)(OC)Oc1ccc(S(=O)(=O)N(C)C)cc1`, the compound was classed as inactive in test [1], in test [8], in test [9], in test [12], in test [13] and in test [16]. Also, the Potency result in test [2], in [3], in test [4], in test [5], in test [6] and in [7] was “inactive” throughout. Moreover, the Potency result in test [10], in test [11], in [14], in test [15], in test [17] and in [18] was “inactive” throughout. The activity, negative = cell killing was -4.11% in [19] (setting [20]), -25% in test [19] (setting [21]) and -29.3% in [19] (setting [22]).
As to `CC(C)c1cccc(C(C)C)c1O`, the call in test [1], in test [8], in test [9], in test [12], in test [13] and in test [16] was inactive. In addition, the Potency entry in test [2], in [3], in [4], in test [5], in [6] and in [7] was “inactive” throughout. Moreover, the Potency entry in test [10], in test [11], in test [14], in test [15], in [17] and in test [18] was “inactive” in each case. Further, the figures for the activity, negative = cell killing in test [19] (setting [20]), in [19] (setting [21]) and in test [19] (setting [22]) were 6.49%, 2.93% and -26.1%, respectively.
`C#C[C@]1(O)CC[C@H]2[C@@H]3CCC4=CC(=O)CC[C@]4(C)[C@H]3CC[C@@]21C`: the compound was classed as inactive in test [1], in [8], in test [9], in [12], in test [13] and in [16]. Besides, the Potency result in test [2], in test [3], in [4], in [5], in [6] and in test [7] was “inactive” throughout. For the same compound, the Potency result in test [10], in [11], in test [14], in test [15], in test [17] and in test [18] was “inactive” in each case. In addition, the activity, negative = cell killing in [19] (setting [20]) is -23.4% and -19.6%; in [19] (setting [21]), -13.1% and -15.3%; in test [19] (setting [22]) it was -19.9%.
In the case of `C=CCN1C[C@H](C)N([C@H](c2ccc(C(=O)N(CC)CC)cc2)c2cccc(OC)c2)C[C@H]1C`, the result in test [1], in [8], in test [9], in [12], in test [13] and in test [16] was inactive. Also, the Potency entry in test [2], in test [3], in test [4], in test [5], in [6] and in test [7] was “inactive” each time. The Potency entry in test [10], in test [11], in test [14], in [15], in test [17] and in test [18] was “inactive” each time. The activity, negative = cell killing in test [19] (setting [20]) is -27.6%. Also, the Potency in test [19] (tumour line A) was 7.08 µM (active).
For `NC1=NC(=O)C(c2ccccc2)O1` (stereo unspecified), the call in test [1], in test [8], in test [9], in [12], in [13] and in [16] was inactive. Besides, the Potency entry in test [2], in test [3], in test [4], in test [5], in [6] and in test [7] was “inactive” throughout. Moreover, the Potency entry in test [10], in test [11], in [14], in test [15], in [17] and in [18] was “inactive” each time. In addition, the activity, negative = cell killing was -0.343% in test [19] (setting [20]), -7.44% in test [19] (setting [21]) and -19.1% in [19] (setting [22]).
